Hits are enriched below; roughly 2.4% of the tested compounds scored in any of these assays.
Pol iota inh = DNA polymerase iota (human) inhibition; 1% of 390,000 active; Q9UNA4; AID 588590; Potency, µM (highest dose often 115 µM), most hits filed as inhibitors; Pol iota fluorescent replication assay, 10 min
Target sequence (Q9UNA4 whole entry, looked up): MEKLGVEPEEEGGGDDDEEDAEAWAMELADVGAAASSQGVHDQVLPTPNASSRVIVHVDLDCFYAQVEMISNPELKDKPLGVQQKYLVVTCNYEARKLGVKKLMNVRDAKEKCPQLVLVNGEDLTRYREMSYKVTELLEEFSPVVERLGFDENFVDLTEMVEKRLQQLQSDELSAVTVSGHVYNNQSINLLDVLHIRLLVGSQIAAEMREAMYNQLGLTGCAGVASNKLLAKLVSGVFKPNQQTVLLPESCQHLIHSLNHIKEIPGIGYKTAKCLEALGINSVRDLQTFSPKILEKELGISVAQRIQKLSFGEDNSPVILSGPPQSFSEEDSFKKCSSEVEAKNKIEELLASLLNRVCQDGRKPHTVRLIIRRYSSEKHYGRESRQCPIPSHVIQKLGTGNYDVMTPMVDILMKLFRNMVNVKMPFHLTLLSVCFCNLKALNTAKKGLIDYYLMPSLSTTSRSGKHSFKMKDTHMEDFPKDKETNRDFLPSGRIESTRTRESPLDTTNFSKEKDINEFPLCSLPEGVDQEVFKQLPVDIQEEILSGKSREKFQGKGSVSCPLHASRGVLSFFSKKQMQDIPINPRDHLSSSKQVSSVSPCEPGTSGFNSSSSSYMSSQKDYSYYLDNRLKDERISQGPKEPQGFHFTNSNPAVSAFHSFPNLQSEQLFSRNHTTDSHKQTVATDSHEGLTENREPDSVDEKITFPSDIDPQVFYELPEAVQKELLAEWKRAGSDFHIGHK
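Pol iota at 10 nM preincubated 15 min with compounds at room temperature; reaction started with fluorescent substrate, 50 nM final. Fluorescence read kinetically at 0 and 10 min; buffer-only wells as negative control.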
L3MBTL1 block = inhibitors of human L3MBTL1 | Q9Y468 | AlphaScreen L3MBTL1–H3K9me1 peptide binding | 0.66% of 230,000 active | Potency, µM (top dose mostly 57.1 µM), hits mostly inhibitors; note: nearly all actives have a fitted effect of over 60% in size
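Read-out is AlphaScreen signal from streptavidin donor and nickel chelate acceptor beads (10 ug/mL final each) bridging L3MBTL1 (50 nM) and biotinylated K9-monomethylated H3(1-15) peptide (75 nM), after 30 min compound exposure at room temperature.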
POLB inh = DNA polymerase beta (human) inhibition | Pol beta primer extension/strand displacement, fluorescence kinetic | Potency, µM (highest dose often 114 µM), most hits filed as inhibitors | 1.3% of 340,000 active
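Values derive from four-parameter Hill fits of normalized kinetic data: reads at 0 and 10 min following addition of 50 nM substrate to 10 nM Pol beta preincubated 15 min with compound.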
POLH inh = blocks human DNA polymerase eta activity. Q9Y253. recombinant Pol eta, fluorescent DNA replication assay. Potency, µM (top dose mostly 114 µM), hits mostly inhibitors. 1.2% of 390,000 active. AID 588591
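Pol eta (10 nM) was preincubated with compounds for 15 min at room temperature, after which fluorescent replication substrate (50 nM final) was added to start the reaction. Fluorescence was read kinetically at 0 and 10 min.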
POLK inh = blocks human DNA polymerase kappa activity; purified Pol kappa, fluorescent DNA synthesis assay, 10 min; Potency, µM (series often up to 107 µM), actives largely listed as inhibitors; 0.53% of 400,000 active; AID 588579
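50 nM final substrate added after 15 min RT preincubation of 10 nM Pol kappa with compound; fluorescence read at 0 and 10 min.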
Large screens that a line does not name were inactive; ! = a repeat was not active. Calls come from the whole dose curve; as a rule, active = well fitted curve in the direction sought with a large enough effect; inconclusive = small, poorly fitted or top-dose-only effect, or another doubt; inactive = no such curve, though single readings can be large; an effect the other way counts as inactive or inconclusive.

CCOC(=O)N1CCN(C(=O)C2CCN(C(=O)c3ccccc3C)CC2)CC1	Pol iota inh inconclusive, POLH inh 32µM, POLK inh inconclusive (no result: L3MBTL1 block, POLB inh)
Cc1oc2ncn(C)c(=O)c2c1C(=O)N1CCN(c2cccc(C(F)(F)F)c2)CC1	none (no result: L3MBTL1 block)
O=C(c1ccco1)N1CCN(C(=O)c2cc(-c3ccncc3)nc3ccc(Br)cc23)CC1	POLH inh inconclusive (no result: L3MBTL1 block, POLB inh)
O=C(C1COc2ccccc2O1)N1CCCC1 (configuration not stated)	none (no result: L3MBTL1 block)
CC(C)CC[n+]1ccn(-c2nc3ccccc3nc2[N-]S(=O)(=O)c2ccccc2)c1	POLB inh 79.4µM
COc1ccc(N2Cc3ccccc3C2=O)cc1	none
O=c1c2ccccc2sn1-c1ccc(Cl)c(S(=O)(=O)N2CCOCC2)c1	Pol iota inh 79.4µM (no result: L3MBTL1 block, POLB inh, POLH inh)
O=c1c2cc(NC(=S)N3CCCC3)ccc2nc2n1CCCCC2	none
Cc1ccc(C)c(NC(=O)CSc2nc3nc(-c4cccs4)cc(C(F)(F)F)c3c(=O)[nH]2)c1	Pol iota inh inconclusive, POLB inh inconclusive, POLH inh inconclusive (no result: L3MBTL1 block)
CCOc1ccc(OCC)c(NS(=O)(=O)c2c(C(=O)N3CCC(C)CC3)c(C)n(C)c2C)c1	none (no result: L3MBTL1 block)
COc1cc(OC)c(NC(=O)Cn2c(=O)c(C(F)(F)F)nc3ccccc32)cc1Cl	none (no result: L3MBTL1 block)
O=c1oc2c(O)c(O)cc3c(=O)oc4c(O)c(O)cc1c4c23	Pol iota inh 1.12µM!, L3MBTL1 block inconclusive, POLB inh 0.159µM, POLH inh 0.794µM, POLK inh 0.794µM!
CCOC(=O)CCCCC(=O)c1[nH]c(=O)[nH]c1C[n+]1ccccc1	none (no result: Pol iota inh, L3MBTL1 block, POLH inh, POLK inh)
C=CCN=c1scc(-c2ccco2)n1/N=C/c1ccc(O)c(O)c1O	Pol iota inh 1.8µM, L3MBTL1 block 18µM, POLH inh inconclusive, POLK inh 22µM
COc1ccc(-n2nnnc2SCC(=O)NC2CC2)cc1	POLH inh 89µM (no result: POLB inh)
CCCN(CCC)Cc1c(C(=O)N/N=C/C(C)=C\c2ccco2)nnn1-c1nonc1N	none (no result: L3MBTL1 block)
CCc1ccccc1Nc1cc(C(=O)NCc2ccc(C)cc2)c2ccccc2n1	none (no result: L3MBTL1 block)
COC(=O)c1c(C)sc(-c2c(-c3ccc4c(c3)OCCO4)[nH]c3c2c(=O)n(C)c(=O)n3C)c1O	none (no result: L3MBTL1 block, POLH inh)
O=C(NNC(=O)c1ccc(-c2ccccc2)cc1)c1ccccc1	Pol iota inh 79.4µM, POLH inh inconclusive
COc1cc(CNc2ccc3[nH]c(=O)[nH]c3c2)cc(Br)c1OCC(=O)NC(C)(C)C	none (no result: L3MBTL1 block)
CCn1c(C)nc2cc(C(=O)N/N=C/c3cccc(O)c3O)ccc21	Pol iota inh 25.1µM, L3MBTL1 block inconclusive, POLB inh inconclusive, POLK inh inconclusive
CCc1ccc(OCC(=O)NC(=S)Nc2ccc(C)cc2C)c(Br)c1	Pol iota inh 79µM
CC(=O)N1CCOc2ccc(S(=O)(=O)NCc3ccc(F)cc3)cc21	Pol iota inh 71µM, POLB inh 100µM, POLH inh 56µM (no result: L3MBTL1 block)
O=C(CSc1ccccc1)Nc1ccc(-c2nc3ccccc3[nH]2)cc1	Pol iota inh inconclusive, POLB inh 7.1µM, POLH inh inconclusive, POLK inh inconclusive
COc1ccc(CCC(C)N2CCC(Oc3ccc(C(=O)N4CCCC4)cc3)CC2)cc1 (configuration not stated)	Pol iota inh 89µM (no result: L3MBTL1 block)
COC(=O)c1ccc(-n2c(C)cc(C(=O)CCl)c2C)cc1	Pol iota inh 13µM, POLH inh inconclusive (no result: L3MBTL1 block)
Cc1cccc(N/N=C/c2ccc(O)c(O)c2O)c1	Pol iota inh inconclusive, L3MBTL1 block inconclusive, POLB inh 10µM, POLH inh inconclusive, POLK inh inconclusive
CCCCCCc1c(C)c2ccc(OCC(=O)N3CCC[C@H]3C(=O)O)c(C)c2oc1=O	Pol iota inh 89.1µM, POLH inh 79.4µM (no result: L3MBTL1 block)
COCCN(C(=O)COC(=O)/C=C/c1ccco1)c1c(N)n(Cc2ccccc2)c(=O)[nH]c1=O	Pol iota inh inconclusive, POLB inh 28µM, POLH inh inconclusive (no result: L3MBTL1 block)
O=C(/C=C/c1ccco1)N(Cc1ccccc1F)C1CCS(=O)(=O)C1 (configuration not stated)	Pol iota inh 50µM, POLB inh inconclusive, POLH inh inconclusive (no result: L3MBTL1 block)

Screens as filed in PubChem.
